From PubChem BioAssay
NCOA1 inh: SRC1 coactivator transcriptional activity inhibitors, primary screen, cell-based, luminescence; Nuclear receptor coactivator 1 (Homo sapiens), Q15788; inhibition, % at 3.6 µM; HEK293 GAL4-SRC1 luciferase reporter; AID 588354, 2011; 360,000 compounds, 0.12% hits;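 active = inhibition above the campaign mean plus 3 SD, with each screening campaign given its own cutoff, cut at about 60% in these data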;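 note: 0% = DMSO treated cells and 100% = gossypol at 36 µM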
NR5A2 inv ag: LRH-1 (NR5A2) inverse agonists, primary screen, cell-based, luminescence, HEK293T, StAR-luciferase reporter. 360,000 compounds, 0.13% hits. inhibition, % at 3.6 µM. Nuclear receptor subfamily 5 group A member 2 (Homo sapiens), O00482. LRH-1 transfected, 24 h;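 active = inhibition above the mean inhibition of all tested compounds plus 3 SD, cut at about 73% in these data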;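 note: 0% = DMSO wells and 100% = reporter-only cells lacking LRH-1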
SRC3 inh: SRC3 coactivator transcriptional activity inhibitors, primary screen, cell-based, luminescence; inhibition, % at 3.6 µM; AID 588352, 2011; Nuclear receptor coactivator 3 (Homo sapiens), Q9Y6Q9; 360,000 compounds, 0.17% hits; HEK293 GAL4-SRC3 luciferase reporter;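 active = inhibition above a per-campaign cutoff, the mean of all compounds plus 3 SD, cut at about 60% in these data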;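 note: 0% = DMSO-treated cells and 100% = gossypol-treated cells at 36 µM; higher means less SRC3-driven luciferase light from the GAL4 reporter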
Gli-Sufu block: Gli-Sufu pathway antagonists, primary screen, luciferase luminescence, Sufu-KO-LIGHT cells, uHTS; Sufu-KO-LIGHT fibroblasts, Gli luciferase reporter luminescence; inhibition, % at 5 µM; 340,000 compounds, 0.74% hits; AID 588413, 2011;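 active = inhibition above about 55%, limit read from the data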;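 note: 0% = DMSO-treated cells and 100% = wells with medium but no cells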
NR2F2 inh: NR2F2 transcriptional activity inhibitors, primary screen, cell-based, luciferase reporter, HEK293T, luminescence. HEK293T NGFI-A luciferase reporter. inhibition, % at 8.6 µM. 370,000 compounds, 0.7% hits;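 active = inhibition above a per-plate cutoff, mean inhibition of test wells between control levels plus 3 SD, cut at about 38% in these data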;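 note: cells cotransfected with COUP-TFII expression vector driving the NGFI-A reporter; 0% = median of COUP-TF2 test wells and 100% = reporter-only cells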
NCOA2 inhibitor: inhibition of GAL4-SRC2 driven luciferase reporter, primary screen, SRC2 inhibitor project, cell-based, luminescence. HEK293 GAL4-SRC2 luciferase reporter. 370,000 compounds, 0.17% hits. Nuclear receptor coactivator 2 (Homo sapiens), Q15596. inhibition, % at 9 µM. AID 651957, 2012;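 active = inhibition above the mean inhibition of all tested compounds plus 3 SD, set per campaign, cut at about 52% in these data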;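 note: 0% = DMSO treated cells and 100% = cells given Gossypol at 36 µM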
VP16 Luc counter: Gal4-VP16 luciferase reporter inhibitors, counter-screen for COUP-TFII antagonist project, cell-based, luminescence, HEK293; shares compounds with NR2F2 inh; inhibition, % at 8.5 µM; 2,500 compounds, 25% hits; in the data active = inhibition above about 13%
COUP-TFII conf: NR2F2 transcriptional activity inhibitors, confirmation, cell-based, luciferase reporter, HEK293, triplicate; shares compounds with NR2F2 inh; HEK293 NGFI-A luciferase reporter, luminescence; inhibition, % at 8.5 µM; 2,500 compounds, 45% hits; AID 687008, 2013;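 active = mean inhibition over three repeats above a set limit taken from the earlier primary screen, cut at about 38% in these data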;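 note: 100% = cells given the luciferase reporter alone without the COUP-TF2 vector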
Active calls of the source: *; x = no result shown. Only some compounds are listed: those with a hit (about 1.3% of all), similar ones and a draw of the others.

SMILES	NCOA1 inh	NR5A2 inv ag	SRC3 inh	Gli-Sufu block	NR2F2 inh	NCOA2 inhibitor	VP16 Luc counter	COUP-TFII conf
Cc1csc2ncnc(N3CCN(C(=O)Nc4ccc(OC(F)(F)F)cc4)CC3)c12	-7	-2	32	16	39*	41	6	28
O=C(Nc1ccc(F)cc1)Nc1cc(OCC(F)(F)F)cc(OCC(F)(F)F)c1	-12	48	61	21	76*	7	17*	79*
COC(=O)c1ccc(N2C(c3cc(OC)cc(OC)c3)=Cc3ccc(OC)cc3C2CC(=O)c2ccco2)cc1 (stereo unspecified)	x	9	x	x	2	13	x	x
COc1ccc(NC(=O)c2cnc(SCC(=O)NCCc3ccccc3)n(C)c2=O)cc1	5	-6	-1	10	11	9	x	x
O=C(NCCc1ccccc1)OCc1cn(-c2ccc(F)c(F)c2)nn1	x	x	x	x	1	4	x	x
CC(=O)c1cn(CC(=O)Nc2ccccc2C)c2ccccc12	-5	40	7	1	38*	29	-5	25
c1cc2c(cc1CN1CCN(C3CCCCCC3)CC1)OCO2	-21	-10	3	10	-20	8	x	x
Cc1cc(C(=O)Nc2ccccc2)c(C)o1	-29	-9	-31	-4	-15	-1	x	x
CC(=O)Nc1ccc(N/C(N)=N/c2nc(C)cc(C)n2)cc1	-11	24	15	13	-7	-3	x	x
c1ccc(CNc2nc(-c3cccs3)nc3ccccc23)nc1	19	6	5	5	-10	29	x	x
COC(=O)c1cc(C(=O)c2ccccc2)n2c(=O)/c(=C\N(C)C)sc12	x	x	x	-2	9	-11	x	x
OC[C@@H]1CN(Cc2ccccc2)C[C@H](n2cnc3c(NCc4ccc(F)cc4)ncnc32)O1	-68	-7	-15	x	-13	-17	x	x
C=CCN(c1ccccc1OC)S(=O)(=O)c1ccc(Cl)c(C(=O)Nc2ccc(N3CCOCC3)cc2)c1	15	21	28	-4	43*	3	4	25
O=C(OCc1cn(Cc2cccc(F)c2F)nn1)N1CCOCC1	x	x	x	x	-10	-2	x	x
Cc1ccnc(NC(=S)N2CCC(Nc3cccc(C(F)(F)F)c3)CC2)c1	x	x	x	x	-6	x	x	x
NC1=C(Br)C(=O)c2ncccc2C1=O	83*	95*	88*	85*	81*	75*	92*	93*
O=S(Cc1ccc(Br)cc1)Cc1nnc(SCc2ccc(Br)cc2)n1-c1ccccc1 (stereo unspecified)	11	38	29	41	44*	7	-4	28
O=C(c1cc2ccccc2[nH]1)N1CCOCC1	-24	-32	-3	2	-11	-10	x	x
CC(=O)N1c2ccc(S(=O)(=O)N3CCOCC3)cc2CC1C (stereo unspecified)	12	-15	-4	-5	-9	-18	x	x
COc1ccc(C(=O)OCCN2CCN(C3CN(Cc4cn(Cc5ccccc5C(F)(F)F)nn4)S(=O)(=O)C3)CC2)cc1OC (stereo unspecified)	x	x	x	x	48*	14	0	17
Cc1cc(-c2ccc(C)c(S(=O)(=O)NCCCN3CCN(c4ccccc4)CC3)c2)on1	-11	1	12	47	62*	29	1	19
CN(C)c1ccc(C2Nc3ccccc3C(=O)N2CCCN2CCOCC2)cc1 (stereo unspecified)	16	9	12	3	47*	39	-11	-15
O=C(Cn1nc(-c2ccccc2)ccc1=O)NCCc1cccc(F)c1	x	x	x	x	-30	-22	x	x
CN(C(=O)c1cccc(NC(=O)Cc2ccc(NC(=O)C3CCCN(C(=O)CCc4ccccc4)C3)cc2)c1)C1CCCCC1 (stereo unspecified)	35	48	6	18	77*	23	0	62*
Cc1ccc(C2CCC3(CCC(=O)N3CCOC(=O)Nc3cccc(C#N)c3)CC2)cc1 (stereo unspecified)	x	x	x	x	-5	23	x	x
SMILES	NCOA1 inh	NR5A2 inv ag	SRC3 inh	Gli-Sufu block	NR2F2 inh	NCOA2 inhibitor	VP16 Luc counter	COUP-TFII conf
CC1CCc2nc(NC(=O)C3COc4ccccc4O3)sc2C1 (stereo unspecified)	53	29	34	-10	64*	41	18*	57*
CC(=O)Oc1ccccc1C(=O)C=Cc1cccc([N+](=O)[O-])c1	-7	27	6	1	47*	-17	-10	-3
COc1ccc(-c2ocnc2C(=O)NCc2nn(-c3ccccc3)nc2C)cc1	26	15	19	4	60*	27	3	41*
O=C(c1cc(COc2ccc3ncccc3c2)on1)N1CCCCCC1	12	34	26	48	43*	11	4	49*
O=C(O)c1ccc(NC2=C/C(=N/S(=O)(=O)c3cccs3)c3ccccc3C2=O)cc1	4	22	7	x	0	-9	x	x
CCOC(=O)N1CCC(NC(=O)c2ccc3c(c2)N(C)C(=O)/C(=C/c2cccc(OC)c2)S3)CC1	8	21	12	27	40*	31	12	53*
COC(=O)[C@]12C[C@H](CC(=O)NCCCN3CCCC3=O)C(=O)N(CCC3=CCCCC3)C1=C[C@H](C1CCCC1)O[C@@H]2C	x	x	x	x	13	-5	x	x
Cc1ccc(NC(=O)CSc2ncnc3ccccc23)cc1S(=O)(=O)N1CCCCC1	-9	-25	18	5	39*	36	-7	8
Cc1c(C(=O)N/N=C/c2ccccc2Cl)[nH][nH]c1=O	x	x	x	x	-47	-31	x	x
CCC(=O)N1CCCc2cc(S(=O)(=O)N3CCN(c4ccccc4F)CC3)ccc21	13	13	0	6	50*	18	-3	13
CN(CC#Cc1ccccc1)C(N)=NC(=O)/C=C/c1ccccc1	x	x	x	x	0	2	x	x
Cc1ccc(S(=O)(=O)N2CCC(=O)N(CCOCc3ccccc3)CC2)cc1	-9	20	-5	0	-3	2	x	x
